Source: PubChem (several laboratories)
An excerpt weighted towards active compounds, which were near 4.6% of everything screened.
KKLEB cytotox = counter-screen for CF NF-kB inhibitors: cytotoxicity. AID 602141. activity change (cytotoxicity), % at 5 µM. 0.36% of 360,000 active. KKLEB CF airway cells viability, ATPlite luminescence, overnight; active compounds read low; cells stimulated with P. aeruginosa culture filtrate;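 active means corrected activity change at or below -50% at 5 µM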
ABHD5 PLIN5 PPI = ABHD5-PLIN5 protein interaction inhibition; 0.78% of 360,000 active; inhibition, % at 4 µM; Q00G26+Q8WTS1; Split G. princeps luciferase complementation, luminescence, 4 h; AID 602281;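 active means inhibition above the mean inhibition across every tested compound plus 3 SD, cut at about 22% in these data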;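 further: 0% = DMSO only wells and the 100% control is not disclosed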
Target sequence (Q00G26 whole entry, looked up): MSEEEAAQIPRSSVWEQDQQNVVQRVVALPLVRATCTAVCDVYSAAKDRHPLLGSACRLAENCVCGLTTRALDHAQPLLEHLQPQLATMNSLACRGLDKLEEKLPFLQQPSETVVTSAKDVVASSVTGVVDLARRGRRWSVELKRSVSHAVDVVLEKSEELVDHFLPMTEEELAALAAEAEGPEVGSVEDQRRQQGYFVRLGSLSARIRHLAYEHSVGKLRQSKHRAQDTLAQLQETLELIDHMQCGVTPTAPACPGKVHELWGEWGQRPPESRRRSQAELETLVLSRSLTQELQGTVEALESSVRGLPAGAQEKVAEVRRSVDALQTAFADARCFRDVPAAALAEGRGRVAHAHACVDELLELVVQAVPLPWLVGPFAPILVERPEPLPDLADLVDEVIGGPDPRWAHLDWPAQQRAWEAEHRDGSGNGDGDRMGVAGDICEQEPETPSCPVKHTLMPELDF
Target sequence (Q8WTS1 whole entry, looked up): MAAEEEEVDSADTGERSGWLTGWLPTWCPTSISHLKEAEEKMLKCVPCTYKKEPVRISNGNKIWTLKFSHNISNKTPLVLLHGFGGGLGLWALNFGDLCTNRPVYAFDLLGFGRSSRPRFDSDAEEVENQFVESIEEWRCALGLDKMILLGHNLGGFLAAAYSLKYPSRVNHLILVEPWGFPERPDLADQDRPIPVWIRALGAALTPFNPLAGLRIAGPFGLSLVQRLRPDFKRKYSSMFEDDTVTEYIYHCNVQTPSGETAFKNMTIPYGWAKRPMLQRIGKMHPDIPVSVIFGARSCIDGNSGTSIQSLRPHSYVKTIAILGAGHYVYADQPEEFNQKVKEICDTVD
CF NFkB block = cystic fibrosis NF-kB activation inhibition | AID 588850 | KKLEB NF-kB-GFP reporter, PAF-induced, GFP fluorescence overnight | inhibition, % at 5 µM | 0.86% of 360,000 active;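 active means at least 50% inhibition at 5 µM, scaled per plate between neutral and stimulator controls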;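 further: PAF is a Pseudomonas aeruginosa culture filtrate used as stimulus; plate controls were PAF-stimulated DMSO wells for no effect and unstimulated DMSO wells for full effect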
Peg3 prom inh-1 = reduces Peg3 promoter-driven luciferase expression in HeLa; AID 588405; HeLa PEG-Prom luciferase reporter, luminescence, overnight; 1.7% of 360,000 active; inhibition, % at 20 µM;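 active means inhibition of at least 50% at 20 µM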
Mdm2 MdmX PPI = disrupts the human Mdm2-MdmX interaction. O15151+Q00987. SaOS-2 split-luciferase Mdm2/MdmX complementation, luminescence. inhibition, % at 8 µM. 3% of 330,000 active. AID 485346;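 active means inhibition of at least 50% at 8 µM in the primary screen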
HIF-2a block = HIF-2a inhibition; 786-0 RCC cells HIF-2a reporter, luciferase luminescence, overnight; 0.72% of 360,000 active; inhibition, % at 18.8 µM;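 active means inhibition of the luminescence signal of 40% or more relative to plate controls, in a single-dose primary screen at 18.75 µM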
Mdm2-MdmX conf = human Mdm2/MdmX binding inhibition, confirmed. shares compounds with Mdm2 MdmX PPI. luminescent assay. inhibition, % at 8 µM. 55% of 10,000 active. AID 489028
FLuc counter = inhibits full-length luciferase, flagging false Mdm2/MdmX hits. AID 504607. 77% of 6,200 active. shares compounds with Mdm2 MdmX PPI. inhibition, % at 8 µM. SaOS-2 full-length luciferase counterscreen, luminescence;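 active means mean inhibition at 8 µM reaching about 37%, which flags the compound as non-specific, limit read from the data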;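 further: p53-null SaOS-2 cells with luciferase driven by a doxycycline-inducible promoter; compound on cells about two nights before reading with doxycycline added after day one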
Peg3 prom inh-2 = confirmation of Peg3 promoter inhibitors. shares compounds with Peg3 prom inh-1. HeLa PEG-Prom luciferase reporter, luminescence, overnight. inhibition, % at 20 µM. 84% of 1,300 active. AID 602417;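 active means at 20 µM dose, 40% or more inhibition averaged across four replicates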
CF NFkB inh conf = confirmation of cystic fibrosis induced NF-kB inhibitors | 64% of 1,300 active | shares compounds with CF NFkB block | inhibition, % at 5 µM | KKLEB CF airway cells, PAF-induced NF-kB-GFP fluorescence, overnight | AID 602472;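 further: stimulus PAF is a Pseudomonas aeruginosa filtrate and not platelet activating factor; plate controls were DMSO wells with stimulus for no effect and unstimulated DMSO wells for full effect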
Starred values were filed as active, the others as inactive; · = not tested or not shown. Unless noted, no stated cut-off is given here; in the data, active means inhibition above about 40%; inactive means the rest.

SMILES	KKLEB cytotox	ABHD5 PLIN5 PPI	CF NFkB block	Peg3 prom inh-1	Mdm2 MdmX PPI	HIF-2a block	Mdm2-MdmX conf	FLuc counter	CF NFkB inh conf	others
COc1ccc(C2CC=C(C(C)=O)CN2S(=O)(=O)c2ccc(C)cc2)cc1 (stereo not drawn)	-3	3	27	-23	·	-15	·	·	·
C=C1CCC[C@]2(C)C[C@H]3OC(=O)C(CN4CCCCC4CO)[C@H]3CC12 (stereo partly drawn)	-9	5	75*	62*	66*	-2	55*	38*	15
CCOC(=O)[C@]12CCCC=C1N(Cc1ccc(Cl)cc1Cl)C(=O)[C@H](CC(=O)NCCC(C)C)C2	·	-7	·	·	·	-18	·	·	·
COC(=O)N1C(=O)[C@@](c2ccccc2)(C2CCCC2)N1C(=O)OC	-16	-2	67*	50*	74*	35	35	·	46*
CC12CC3CC(C)(C1)CC(C(=O)NNC(=O)c1ccncc1)(C3)C2	12	-2	-2	18	-14	21	·	·	·
COc1ccc(-c2[nH]n(-c3ccc([N+](=O)[O-])cc3)c(=O)c2C=NCCN2CCNCC2)cc1	·	·	·	·	17	·	·	·	·
NS(=O)(=O)c1ccc(CCNC(=O)c2ccc(C#CC3(O)CCCCC3)cc2)cc1	3	2	81*	87*	70*	-14	68*	72*	80*
CC(=O)c1ccc(N2CCN(C(=O)CNS(=O)(=O)c3ccc4c(c3)OCCCO4)CC2)c(F)c1	6	-3	1	1	16	12	·	·	·
CCOc1cc(Br)c(Br)c(C=Nc2ccc(NC(C)=O)cc2)c1O	-1	-6	69*	32	68*	28	76*	33	61*
Nc1nccc(-c2ccc(-n3cnc4ccccc43)cc2)n1	-9	2	77*	-127	70*	-140	56*	22	80*
Cc1nnc(NC(=O)CN2CCN(Cc3ccccc3Cl)CC2)s1	4	3	-3	13	3	18	·	·	·
CN(C)c1ccc(C(C(=O)NC2CCCCC2)N(Cc2ccco2)C(=O)c2snc(C(N)=O)c2N)cc1 (stereo not drawn)	-44	0	88*	41	51*	-14	37	92*	79*
Cc1ccc(C(=O)c2cnc3ccccc3c2-c2ccccc2)cc1	-17	-9	70*	19	56*	17	30	·	38
CSc1nc2c(cc1C#N)CCC2	7	2	6	6	19	11	·	·	·
CCCCCOC(=O)c1[nH]c2c(c1C)C(=O)CC(c1ccco1)C2 (stereo not drawn)	-47	5	52*	-21	65*	-5	52*	89*	85*
CCOc1ccccc1N1CCN(c2nc3ccccc3nc2C(C#N)C(=O)OC)CC1 (stereo not drawn)	-7	9	90*	42	71*	22	14	·	47*
Cc1cc(=O)oc2cc(OCC(=O)NCCc3c[nH]c4ccc(F)cc34)ccc12	-20	-7	-10	-16	33	7	·	·	·
COc1ccc(C(CCN2CCOCC2)c2c(O)cc(OC)cc2OC)cc1 (stereo not drawn)	4	3	19	0	9	9	·	·	·
Cn1c(=O)c2[nH]c(NN=Cc3cccc(Br)c3)nc2n(C)c1=O	1	-3	-7	38	·	-10	·	·	·
Cn1cnnc1SCC(C)(C)NS(=O)(=O)c1ccc(Cl)cc1	-1	8	2	13	-13	10	·	·	·
O=C(Nc1ccc(Cl)cc1)c1nc[nH]c1C(=O)NCCCCNC(=O)c1[nH]cnc1C(=O)Nc1ccc(Cl)cc1	-13	-4	79*	80*	99*	-12	73*	69*	102*
COc1nc(N)c(C#N)c(-c2ccc(N(C)CCC#N)cc2)c1C#N	2	1	59*	58*	73*	21	47*	82*	75*	Peg3 prom inh-2=66*
COc1ccc(-c2csc(/C(C#N)=C\c3ccc(O)c([N+](=O)[O-])c3)n2)cc1OC	-2	3	79*	50	53*	-51	47*	62*	80*
CC(=O)Nc1ccc(S(=O)(=O)N2c3ccccc3C(C)=CC2(C)C)cc1	-17	-3	54*	22	74*	34	60*	94*	65*
COc1ccc(NC(=O)CSc2nc(C3CC3)nc3ccccc23)cc1	-18	-1	53*	8	60*	15	39	·	33
SMILES	KKLEB cytotox	ABHD5 PLIN5 PPI	CF NFkB block	Peg3 prom inh-1	Mdm2 MdmX PPI	HIF-2a block	Mdm2-MdmX conf	FLuc counter	CF NFkB inh conf	others
CCCCn1nnc(NC(=O)c2ccc(-c3ccccc3[N+](=O)[O-])o2)n1	-10	4	4	-85	-2	-151	·	·	·
Cc1[nH]nc2c1-c1nc3ccccc3nc1C(C)(C)C2	-14	1	51*	22	50*	23	27	·	54*
c1cncc(CNc2ncnc3ccc(-c4ccc5c(c4)OCO5)cc23)c1	-2	9	36	18	-8	24	·	·	29
C=C1CCC[C@]2(C)C[C@H]3OC(=O)C(CNC(C)(CO)CO)[C@H]3CC12 (stereo partly drawn)	-18	10	75*	-38	63*	19	31	55*	27
O=C1NC[C@@H](CCCCN2CCN(CCc3ccccc3)C(=O)C2=O)N(CCC2CCCCC2)C1=O	·	-2	·	·	·	-5	·	·	·
CN(Cc1ccc(F)cc1)C(=O)C(Cc1ccccc1)NC(=O)c1ccccc1 (stereo not drawn)	1	-8	-13	35	16	15	·	·	·
COc1ccc2c(C)nc(Nc3nc(-c4ccccc4)cc(=O)[nH]3)nc2c1	3	-8	64*	108*	73*	-52	-16	·	-59
Cc1csc(SCC(=O)Nc2nc3ccccc3s2)n1	-6	0	8	-225	5	-231	·	·	·
COc1ccccc1N1CCN(C(=O)c2ccc3c(Cl)c4c(nc3c2)CCCC4)CC1	-12	5	53*	27	64*	-5	20	·	-95
O=[N+]([O-])c1ccc(NC(=S)NCCc2ccc(F)cc2)cc1	-48	-6	50*	26	86*	-84	63*	86*	66*
O=C1COc2ccc(C(=O)CSc3nc4ccccc4c(=O)n3-c3ccc(Cl)c(Cl)c3)cc2N1	-48	0	55*	76*	98*	9	24	·	-2	Peg3 prom inh-2=33
O=C(Nc1ccc(F)cc1F)NC1CCCCCCC1	13	-9	-14	-206	11	-221	·	·	·
